# In ChEMBL document CHEMBL3988442, “University of Dundee, Small-Polar-MMV Screening Library” (2021):
# Hit rate of the full screen: of about 48,000 compounds, about 13,000 (27%) showed an effect of 50% or more. Some of the results follow.
# Test system: Wolbachia pipientis
# Assay: Anti-Wolbachia Cell-Based Screen
# Assay type: functional
# Design: scale not given: in the data most compounds retested in dose-response had high values
# Conditions: 5 µM
row,SMILES,Percent Effect [%]
1,O=C(NC1CC1)c1cc(NC(=O)N2CCSCC2)ccc1Cl,-25.35
2,CCNC(=O)N1C[C@@H]2OCC(=O)N(C)[C@@H]2C1,-7.352
3,COCCN1CCN(C(=O)C2CC=CC2)Cc2cccnc21,-8.576
4,O=C(N[C@@H]1CN(Cc2ccc3[nH]ccc3c2)C[C@H]1O)c1cscn1,101.2
5,Cc1cc(C)n(C2CCCN(C(=O)c3ccc(F)cc3F)C2)n1 (stereo not given),0.0476
6,O=C1CCCN1Cc1nnc2n1CCCN(C(=O)c1ccc[nH]1)C2,114.8
7,CC(Cn1cccn1)C(=O)N1CCC(NS(C)(=O)=O)CC1 (stereo not given),-5.413
8,NC(=O)C1CCCN1Cc1cccc(NC(=O)c2ccsc2)c1 (stereo not given),23.54
9,CCNC(=O)N1CCC(Nc2nccc(NCC)n2)CC1,-9.692
10,O=C(O)C(F)(F)F.c1csc(CN2C[C@H](OCC3CC3)[C@H]3COC[C@H]32)n1,114.6
11,Cc1nc(C)n(C2CCCN(C(=O)CCCn3ccnc3)C2)n1 (stereo not given),-10.35
12,Cn1cnn(Cc2ccccc2F)c1=O,-4.03
13,COCc1ccc(C(=O)N2CCCN(Cc3cscn3)CC2)cc1,110
14,CC(NS(C)(=O)=O)C(=O)N(C)Cc1csc(-c2ccccc2)n1 (stereo not given),-10.17
15,Cc1cnn(CC(C)NCc2ccc(OCc3ccncc3)cc2)c1 (stereo not given),2.463
16,CCS(=O)(=O)N1CCc2ccc(NC(=O)Nc3cccc(SC)c3)cc21,9.677
17,CC(=O)NCCSCCOc1cccc(Br)c1,-2.574
18,CC(=O)N1CCOC(c2c(C(=O)NCCN(C)C)sc3ccccc23)C1 (stereo not given),169.5
19,CCOc1ccc(CN2CCC3(CC2)CNC(=O)C3)cn1,-1.206
20,Cc1cc(C(=O)N2CCC3(CC2)CC(c2cccnc2)C(=O)N3C)no1.O=C(O)C(F)(F)F (stereo not given),1.086
21,CCN(C(=O)Cc1ccc(NC(=O)NC2CC2)cc1)c1ccccc1,-0.9902
22,CCC(=O)N1CCC2(CC1)CN(CCO)Cc1ccccc12.O=C(O)C(F)(F)F,102.3
23,CNc1cc2c(nn1)CCN(C(=O)c1cc(F)cc(F)c1)C2,8.008
24,c1ccc(CNC[C@H]2Cn3ccnc3CO2)cc1,-10.94
25,Cc1nc(-c2cccc(N3CCC(N4CCCC(C#N)C4)CC3)c2)cs1 (stereo not given),9.753

row,SMILES,Percent Effect [%]
1,CN(C)CCN1CCc2ncc(CN(C)Cc3ccco3)n2CC1,24.09
2,CCC(NC(=O)c1cccc(N2CCCC2=O)c1)c1ccc(OC)cc1 (stereo not given),-14.69
3,CCOCC(=O)N1Cc2nnn(C)c2C(COCc2ccccn2)C1.O=C(O)C(F)(F)F (stereo not given),0.961
4,COCCN1CCC2(CCN(Cc3cccs3)CC2)C1=O.O=C(O)C(F)(F)F,6.379
5,Cc1cc(C)cc(OCCN(C)Cc2ccc(S(=O)(=O)N(C)C)o2)c1,89.38
6,Cc1ncsc1C(=O)N1CCN(CCC(C)C)CC1,114
7,Cc1ncsc1-c1nc(CC2CCN(C)CC2)nn1Cc1ccccc1,-11.92
8,Cc1ccc(CN(C)C(=O)NCC(C)(C)NS(C)(=O)=O)s1,4.932
9,CC(C)CC(N)C1=N/C(=C2\N=CN=N2)NO1 (stereo not given),-1.816
10,O=C(CCCn1cncn1)NC1CCc2nccn2C1 (stereo not given),92.38
11,Cc1cc(C2CCCN2C(=O)NCc2cccnc2)on1 (stereo not given),-8.527
12,Cc1cc(C[C@@H]2CCC[C@H]2NCc2ccc(C(F)(F)F)cc2)on1.O=C(O)CC(O)(CC(=O)O)C(=O)O,113.9
13,COC(=O)c1ccoc1CN(C1CC1)C1CCS(=O)(=O)C1 (stereo not given),104.7
14,O=C(NCc1cccnc1)[C@H]1CC[C@@H]2[C@@H](CCN2c2ncccn2)O1.O=C(O)C(F)(F)F.O=C(O)C(F)(F)F,-7.451
15,O=C1CC2(CCN(C(=O)c3cccc(Cl)c3)CC2)CN1,-6.217
16,NC(=O)c1cnc(NC(=O)CCc2ccco2)c(Cl)c1,-8.08
17,CCc1ncc(CN(C)C(=O)Nc2cccnc2N2CCCC2)s1,10.11
18,CN(Cc1cn2c(n1)CN(C(=O)N(C)C)CC2)Cc1ccco1,3.747
19,COCCN1C(=O)[C@]2(CC[C@@H]3CN(C(=O)NCC(C)C)C[C@@H]32)N=C1C,-10.16
20,O=C(c1cnc(O)cn1)N1C[C@@H]2CC[C@H](C1)N(Cc1ccccc1)C2,93.73
21,Cn1nc(CNC(=O)CC#N)c2c1CN(CC1CC1)CC2.O=C(O)C(F)(F)F,-7.895
22,CCc1nc(C2CCCN2CC(=O)Nc2nnc(C)s2)no1 (stereo not given),78.74
23,COc1ccc(C(=O)N2CCC(Oc3ccccc3)(C(=O)O)CC2)o1,-6.202
24,CCOc1ccc(NC2CCN(C(C)C)C2=O)cn1 (stereo not given),-21.57
25,O=C(NCc1ccco1)[C@H]1CC[C@@H]2[C@@H](CCN2Cc2nccs2)O1.O=C(O)C(F)(F)F,5.491
